ERb SRC1 inh = ER-beta (human) coactivator binding inhibition; TR-FRET ER-beta LBD / SRC1-Cy5 peptide binding; receptor agonist-loaded with 1 µM estradiol; Q92731; inhibition, % at 25.6 µM; AID 633; 86,000 compounds, 1.3% hits;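 active = compounds whose percent inhibition of the receptor-coactivator binding signal exceeds about 50% in the single-dose screen, limit read from the data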;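 also: 0% = receptor plus peptide wells without compound and 100% = peptide-only wells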
Target sequence (Q92731 whole entry, looked up, the tested form may be a part): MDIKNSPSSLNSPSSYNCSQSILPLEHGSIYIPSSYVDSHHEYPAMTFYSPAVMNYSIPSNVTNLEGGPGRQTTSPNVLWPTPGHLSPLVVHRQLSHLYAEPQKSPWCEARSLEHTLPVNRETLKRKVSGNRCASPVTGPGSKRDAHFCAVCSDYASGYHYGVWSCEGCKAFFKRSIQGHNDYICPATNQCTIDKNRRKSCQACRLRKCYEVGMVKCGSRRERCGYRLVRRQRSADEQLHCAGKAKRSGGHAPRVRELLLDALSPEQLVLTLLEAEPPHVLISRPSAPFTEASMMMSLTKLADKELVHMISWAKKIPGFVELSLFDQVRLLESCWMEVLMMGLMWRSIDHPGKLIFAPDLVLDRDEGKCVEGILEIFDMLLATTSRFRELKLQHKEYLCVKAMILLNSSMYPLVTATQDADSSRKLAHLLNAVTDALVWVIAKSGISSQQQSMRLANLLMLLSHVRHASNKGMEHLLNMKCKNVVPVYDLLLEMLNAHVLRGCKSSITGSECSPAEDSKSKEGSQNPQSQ
ERa coact pot = enhances coactivator binding to human estrogen receptor alpha. P03372. TR-FRET ERalpha-LBD/SRC-Cy5 coactivator binding, 2 h; 100 = basal binding, no effect. coactivator binding (% of control), % at 25.6 µM. 86,000 compounds, 1.3% hits; in the data active = activity above about 200%;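 also: binding measured in presence of low estradiol as agonist stimulus; 0% = peptide alone without receptor and 100% = receptor with peptide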
ERa SRC1 inh = blocks coactivator binding to human estrogen receptor alpha. P03372. TR-FRET ER-alpha LBD / SRC-1 peptide, estradiol-bound. inhibition, % at 25.6 µM. 86,000 compounds, 1.7% hits; in the data active = inhibition above about 50%;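 also: 0% = receptor plus peptide control and 100% = peptide only without receptor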
EphB4 antag = EphB4-ephrin-B2 interaction antagonism. P54760. EphB4 LBD / TNYL-RAW-Alexa532 peptide, fluorescence polarization. inhibition, % at 7 µM. 97,000 compounds, 0.15% hits;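 active = inhibition above the screen-wide mean inhibition plus 3 SD, cut at about 15% in these data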;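 also: 0% = DMSO wells and 100% = excess unlabeled TNYL-RAW peptide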
* = called active by the depositor; . = not tested or not shown; [ ] = another dose, or the depositor's remark. Shown are actives, neighbours in structure and some others; about 2.8% of the full set was active somewhere.

SMILES	ERb SRC1 inh	ERa coact pot	ERa SRC1 inh	EphB4 antag
COCC(C)NC(=O)CSc1nc(-c2ccccc2)c(-c2ccccc2)o1 (stereo not given)	.	.	.	-2
Nc1nc(N2C(=O)C3CC=CCC3C2=O)nn1-c1ccccc1 (stereo not given)	-8	116	57*	-3
CCOc1ccc(C(=O)N/N=C(\c2ccccc2)c2ccccn2)cc1	.	.	.	-2
C=CCn1c(SCC(=O)N2CCc3ccccc3C2)nc2sc(C)cc2c1=O	.	.	.	-1
CN1Cc2cc(C(=O)c3cc(Cl)cc(CSc4ncccn4)c3O)cnc2NC1=O	21	123	56*	4
Cc1cc(C)cc(OCc2nc3ncc(Br)cc3[nH]2)c1	42	333*[fluorescence artefact?]	57*	7
COc1ccc(C2C(C#N)=C(N)N3C(=C2C#N)Sc2ccccc23)cc1 (stereo not given)	21	137	25	.
O=C(Nc1nc(-c2cc3ccccc3oc2=O)cs1)c1ccco1	40	280*[fluorescence artefact?]	27	.
COCCCn1c(Cc2csc(Nc3cccc(Cl)c3)n2)nnc1SCC(=O)OC	61*[fluorescence artefact?]	42	37	8
O=S1(=O)c2cccc3cccc(c23)N1Cc1nnc(-c2ccccc2Br)o1	22	172	28	16*
Cc1cc(C)n(-c2nc3ccccc3c(=O)n2OCCOc2ccccc2)n1	56*[fluorescence artefact?]	33	7	-3
COc1ccc(-n2cnnc2SCC(=O)c2cc(C)n(Cc3cccs3)c2C)cc1	25	248*[fluorescence artefact?]	21	-11
NC(=O)CSc1ncnc2c1oc1ccccc12	11	70	14	-1
CC(C)CCn1nnnc1C(C(C)C)N1CCC(C(N)=O)CC1 (stereo not given)	-23	112	-21	10
COC(=O)CN1C(c2ccccc2)=Nc2ccc(Cl)cc2C1c1ccccc1 (stereo not given)	.	.	.	5
CC(C)(C)C(=O)Nc1ccnc(-c2cccnc2)n1	.	.	.	4
CCc1ccc(CNCCSc2nnnn2C)cc1	-3	91	-1	-2
CCOC(=O)C1=C(c2ccccc2)N2CCS(=O)(=O)N=C2S1	-4	91	-4	16*
Cc1ccc(-n2ncc3c2ncn2c(-c4ccncc4)nnc32)cc1	31	89	66*[fluorescence artefact?]	.
Cc1ccc(NC(=O)CSc2nnc(Cn3c(=O)sc4ccccc43)n2C)cc1	-8	115	-11	.
O=C(NCCN1CCCC1)c1ccc(Cn2c(=S)[nH]c3cc4c(cc3c2=O)OCO4)cc1	45	145	70*[fluorescence artefact?]	2
NC(=O)C1(N2CCCCC2)CCN(c2nc(-c3ccc(Br)cc3)cs2)CC1	24	108	71*	2
CC(NC(=O)CSc1nnc(CC(=O)Nc2ccc(Cl)c(Cl)c2)n1C)c1ccccc1 (stereo not given)	-7	97	-2	-7
CCCCNC(=O)c1ccc(S(=O)(=O)c2ccc(Cl)cc2)c(NC(C)=O)c1	-2	97	9	0
Cc1ccc(-c2nc3cccnc3o2)cc1NC(=O)COc1ccc(C(C)(C)C)cc1	0	107	6	82*[fluorescence artefact?]
SMILES	ERb SRC1 inh	ERa coact pot	ERa SRC1 inh	EphB4 antag
Cc1ccccc1NCC(=O)N/N=C/C(Br)=C/c1ccccc1	5	101	-4	6
O=C(c1cc2nc(-c3ccco3)cc(C(F)(F)F)n2n1)N1CCN(Cc2ccccc2)CC1	5	84	13	-1
Cc1ccc2oc(-c3ccc(NC(=O)CC(C)C)cc3)nc2c1	15	225*[fluorescence artefact?]	-1	7
CCCCNC(=O)c1c(N)n(/N=C/c2ccccn2)c2nc3ccccc3nc12	.	.	.	0
COc1cccc(C(=O)Nc2c(C(N)=O)oc3ccccc23)c1	90*[fluorescence artefact?]	81	1	-1
O=C(Nc1ccncc1)c1ccc2c(c1)C(=O)N(C1CCCCC1)C2=O	15	96	16	-6
CC(C)c1nc2oc3c(NCc4cccnc4)ncnc3c2c2c1CCC2	16	515*[fluorescence artefact?]	-10	.
COc1ccc(C2c3c(oc4ccccc4c3=O)C(=O)N2CC2CCCO2)cc1 (stereo not given)	16	84	4	-6
COc1ccc(C(=O)N2CCCC(c3nc(-c4cccs4)no3)C2)cc1 (stereo not given)	-6	105	1	1
Cc1ccc(S(=O)(=O)NCCN=C(CN2CCCC2)NS(=O)(=O)c2ccc(C)cc2)cc1	-8	109	3	1
COc1ccc(N2CCN(C(=O)Cn3c(=O)[nH]c4ccsc4c3=O)CC2)cc1	-2	101	4	.
Cc1ccc2oc(=O)c3cc(C(=O)N4CCN(c5ncccn5)CC4)sc3c2c1	29	142	74*[fluorescence artefact?]	.
O=C(Nc1nc(-c2ccncc2)cs1)c1ccco1	49	-1	98*[fluorescence artefact?]	-1
N#Cc1c(N)oc(-c2ccc3c(c2)OCO3)c1-c1ccc2c(c1)OCO2	73*	30	73*	1
Cc1ccc2cc3cc(C(=O)NCCC(C)C)oc3nc2c1	26	120	26	2
Clc1cccc(-c2nnc3sc(-c4ccc5c(c4)OCO5)nn23)c1	44	199	55*	.
CCn1cc(C(=O)N=c2sc3ccccc3n2C)c(=O)c2ccc(C)nc21	7	250*	25	-7
Cc1ccc(-n2c(C)cc(/C=c3/sc4nc5ccccc5n4c3=O)c2C)cc1	5	109	4	-1
COc1ccc(-c2cc(C#N)nc(N3CCNCC3)n2)cc1	36	305*[fluorescence artefact?]	33	0
CCCOc1ccc(-c2nnn(CC(=O)c3c[nH]c4ccccc34)n2)cc1	.	.	.	-3
NC(=O)c1c(NC(=O)c2cccs2)sc2c1CCCCCC2	33	144	60*	.
Cc1cc(C(=O)CSc2nnc(-c3ccccc3)n2C)c(C)n1C	6	115	4	3
CCN1C(=O)C2C(C1=O)N1C(c3cccs3)C3C(=O)N(CC)C(=O)C3N1C2c1cccs1 (stereo not given)	.	.	.	1
CCCCn1nnnc1NCc1cccc(OC)c1OC	-5	121	-2	-13
Cc1ccc(-n2c(C)cc(C3N=C(N)Nc4nc5ccccc5n43)c2C)c(C)c1 (stereo not given)	26	53	53*[fluorescence artefact?]	1
SMILES	ERb SRC1 inh	ERa coact pot	ERa SRC1 inh	EphB4 antag
N#C/C(=C(/O)COC(=O)CCCNC(=O)c1ccc(Cl)cc1)c1nc2ccccc2[nH]1	40	66	52*[fluorescence artefact?]	-6
COc1nc(-c2ccccc2)ccc1-c1noc(-c2ccc(F)cc2)n1	-1	126	2	.
CCOC(=O)c1sc(Nc2ccccc2)nc1C	4	97	-5	-8
CCOc1ccc(NC(=O)c2ccccc2OCC(=O)c2ccc(C)cc2)cc1	.	.	.	-2
C/C(=N\N=C\c1ccccc1)c1nnn(-c2nonc2N)c1C	.	.	.	1
c1ccc(Cn2ncc3c2ncn2c(-c4ccncc4)nnc32)cc1	-5	110	-7	.
